# Hits are enriched below; roughly 3.7% of the tested compounds scored in any of these assays.
# TGFb SMAD3 inh – TGF-b pathway inhibition; AID 588855; HepG2 CAGA-GFP TGF-b/SMAD3 reporter, GFP fluorescence, 18 h; TGF-beta stimulated, 500 pg/mL final; Potency, µM (doses to about 46.1 µM), usual class: inhibitors; hit rate 1.2% among 410,000; also: nearly all actives have a fitted effect of over 65% in size
#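 HEPG2 CAGA-GFP cells (1000/well, DMEM with 1% FBS) were pre-incubated 2 h at 37 degrees C, given compound by pin tool, then stimulated with TGF-beta at 500 pg/mL final for 18 h before per-cell GFP fluorescence imaging.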
# S2 tox – reduces viability in counter-screen for ATXN expression inhibitors; S2 cells (HEK-293 line with an ATXN2-luciferase reporter) viability, CellTiter-Fluor protease fluorescence, 24 h; Potency, µM (top dose mostly 56.7 µM), usual class: cytotoxic; hit rate 0.49% among 400,000; also: nearly all actives have a fitted effect of over 40% in size
# GLP-1R agonist – GLP-1 receptor (human) agonism. P43220. HEK293 GLP-1R CRE-luciferase, luminescence, 4-6 h; cells express a hypersensitive GLP-1R form. Potency, µM (titrated, usually from 45.6 µM), usual class: activators. hit rate 0.007% among 380,000
# Target sequence (P43220 whole entry, looked up): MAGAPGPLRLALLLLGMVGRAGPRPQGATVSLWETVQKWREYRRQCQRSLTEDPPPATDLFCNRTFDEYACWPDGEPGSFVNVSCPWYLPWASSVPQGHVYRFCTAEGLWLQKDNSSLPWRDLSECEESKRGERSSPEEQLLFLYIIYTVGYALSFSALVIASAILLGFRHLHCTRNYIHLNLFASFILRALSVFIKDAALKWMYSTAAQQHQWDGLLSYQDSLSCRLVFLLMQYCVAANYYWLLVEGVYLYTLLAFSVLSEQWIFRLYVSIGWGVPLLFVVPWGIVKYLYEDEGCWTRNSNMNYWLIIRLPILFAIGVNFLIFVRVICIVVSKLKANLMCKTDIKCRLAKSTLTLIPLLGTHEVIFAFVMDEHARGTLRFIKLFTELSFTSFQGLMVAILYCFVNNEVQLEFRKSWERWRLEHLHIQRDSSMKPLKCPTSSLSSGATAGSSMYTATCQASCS
# HepG2 viability – kills HepG2 cells in TGF-b inhibitor counter-screen; AID 588856; HepG2 CAGA-GFP viability, ATP luminescence, 18 h; hit rate 0.76% among 410,000; Potency, µM (series often up to 46.1 µM), actives largely listed as cytotoxic
#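 CellTiter-Glo luminescence gave cytotoxicity after 18 hours at 37 degrees C. The cells were HepG2 CAGA-GFP in 1% FBS DMEM, stimulated with 500 pg/mL TGF-beta after compound addition. %Activity was normalised to no-cell wells (complete cell-killing) and DMSO (no toxicity), and curves were fitted and classified.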
# ATXN2 expr inh – inhibitors of ATXN2 expression | HEK-293 ATXN2-luciferase reporter, luminescence, 24 h | Potency, µM (doses to about 57 µM), actives largely listed as inhibitors | hit rate 0.72% among 360,000; also: nearly all actives have a fitted effect of over 55% in size
#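 qHTS (up to 57 uM final) was run with 24 h compound exposure of reporter cells at 37 °C. Each well was multiplexed: SteadyGlo luminescence measured ATXN2-luciferase expression after a fluorogenic Gly-Phe-AFC viability readout (25 uM final).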
# GLP-1R inv ag – acts as inverse agonist at human GLP-1 receptor. HEK293 GLP-1R CRE-luciferase, luminescence, 24 h; GLP-1R form is constitutively active. Potency, µM (highest dose often 38.3 µM), usual class: inhibitors. hit rate 1.6% among 410,000. AID 624417; also: nearly all actives have a fitted effect of over 55% in size
#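 HEK293 cells stably co-expressing a cAMP-responsive luciferase reporter and constitutively active GLP-1R were seeded, incubated 12 h, then exposed to compounds for 24 h at 37 C. Luminescence was read 12 min after detection reagent; inverse agonists lower signal.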
# Numbers stand for hits; i = inactive; ? = inconclusive; nt = no result given. Calls follow the shape of the dose curve; as a rule, active = well fitted curve in the direction sought with a large enough effect; inconclusive = small, poorly fitted or top-dose-only effect, or another doubt; inactive = no such curve, though single readings can be large; an effect the other way counts as inactive or inconclusive.
SMILES,TGFb SMAD3 inh,S2 tox,GLP-1R agonist,HepG2 viability,ATXN2 expr inh,GLP-1R inv ag
CN1CCN(C2Cc3ccc(F)cc3Sc3cc(F)c(Cl)cc32)CC1 (stereo not given),?,?,i,20µM,?,?
Cc1cc(C(=O)N/N=C/c2ccc3c(c2)OCO3)c(C)o1,i,i,i,i,i,i
Cc1ccc(C(C)C)c(OCc2ccc(C(=O)N/N=C/c3ccc(C(=O)O)cc3)cc2)c1,i,i,i,i,nt,i
COc1cc(NC(=O)Nc2cccc(Cl)c2)c(OC)cc1NC(=O)CN1CCCCC1,?,?,i,i,i,3.2µM
N#CC(c1ccccc1)C(CC(=NO)c1ccccc1)c1ccccc1 (stereo not given),?,?,i,i,nt,8.91µM
N#CC(c1cccc([N+](=O)[O-])c1)C(CC(=O)c1ccccc1)c1ccccc1 (stereo not given),i,i,i,i,nt,?
Cc1cccc(C)c1NC(=O)CCCSc1nnc(-c2ccc(Cl)cc2)n1-c1ccccc1,?,i,i,i,i,5.62µM
COc1cc(/C=N/NS(=O)(=O)c2ccc(C)cc2)ccc1OCc1cccc(C(=O)O)c1,i,i,i,i,i,3.2µM
CCN(Cc1nc2ccccc2c(=O)[nH]1)C(=O)COc1ccccc1Cc1ccccc1,i,?,i,i,i,13µM
Cc1ccccc1C(=O)N1CCN(c2ccc(NC(=S)NC(=O)c3cccs3)cc2)CC1,?,?,i,i,nt,?
O=C1c2ccccc2NC(c2ccc([N+](=O)[O-])cc2)N1O (stereo not given),i,?,i,i,?,10µM
COc1cccc(CC(=O)Nc2c(C(=O)N3CCN(c4ccccc4)CC3)oc3ccccc23)c1,i,nt,nt,i,nt,?
COc1ccc(C)cc1NC(=O)COC(C)=O,i,i,i,i,i,i
CCc1ccc(C(=O)CN(C#N)c2nc(C)cc(C)n2)cc1,?,?,i,11µM,i,?
O=C(NCCN1CCOCC1)c1sc2cc(Cl)ccc2c1Cl,i,i,i,i,i,i
Nc1[nH]c(=O)nc2nnsc12,i,nt,nt,i,nt,nt
COc1ccccc1CN(C)C(=O)C(NC(=O)Cc1cccc2ccccc12)C(C)C (stereo not given),i,i,i,i,i,10µM
Oc1cc(Nc2ccccc2)cc2cccnc12,32µM,?,i,11µM,32µM,nt
COc1cc2c(cc1OC)C(c1ccc(-c3cc(Cl)ccc3Cl)o1)=NCC2,i,?,i,i,?,i
O=C1CC(O)(C(F)(F)F)Oc2c1ccc1ccccc21 (stereo not given),16µM,i,i,10µM,i,i
CCc1nn(CC(=O)Nc2c(C)cc(C)cc2C)c(=O)c2cc3sccc3n12,i,nt,nt,i,nt,i
CC(=O)c1ccc(OCc2cc(C(=O)N(C)Cc3nc4c(C)cccc4[nH]3)no2)cc1,i,?,i,i,i,i
CC(C)(C)c1ccc2c(S(=O)(=O)O)c(C(C)(C)C)ccc2c1,nt,i,i,nt,nt,nt
CCOc1ccc(C(=O)Nc2ccc(S(=O)(=O)N3CCCCC3c3cccnc3)cc2)cc1 (stereo not given),?,?,nt,i,17.8µM,?
CO/N=C/NC(=O)N1OC[C@@H]2COc3ccc4ccccc4c3[C@@H]21,i,i,i,i,i,i
SMILES,TGFb SMAD3 inh,S2 tox,GLP-1R agonist,HepG2 viability,ATXN2 expr inh,GLP-1R inv ag
COc1cccc(O)c1CN1CCC(C(=O)Nc2ccc(-c3cccc(C)c3)cc2)CC1,?,i,i,13µM,?,?
CN(CCOc1ccccc1)C(=O)c1ccc2c(c1)OCO2,i,i,?,i,i,i
C/C=C(\NNC(C)=O)c1ccc(O)cc1,i,nt,nt,i,nt,nt
CC(C)c1ccc(OCC(=O)NC2CC(C)(C)NC(C)(C)C2)c(Br)c1,?,i,i,11.2µM,i,?
COc1ccccc1NNC(=O)c1cc(C(C)(C)C)nn1Cc1ccccc1,i,i,i,i,i,?
C=CC[C@H](CC(=O)N(CCO)Cc1ccccc1)C(=O)N[C@H](COC(=O)[C@H](CC=C)CC(=O)OC(C)(C)C)Cc1c[nH]c2ccccc12,?,22µM,i,i,?,?
CCCCC(=O)OC1=C(C(=O)c2ccccc2)N(CC)S(=O)(=O)c2ccccc21,?,?,nt,i,?,?
CCCC[n+]1ccn(C2=C([O-])c3ccccc3C(=O)/C2=N\S(=O)(=O)c2ccc(Br)cc2)c1,6.3µM,?,i,i,i,i
COc1ccc2[nH]c3c(N4CCC(O)(c5cccc(C(F)(F)F)c5)CC4)ncnc3c2c1,?,?,i,i,28µM,?
O=C(N/C=N/OCc1cccc(C(F)(F)F)c1)N1OC[C@@H]2COc3ccc4ccccc4c3[C@@H]21,i,i,i,i,i,5.6µM
C[C@H]1CN([C@@H](C)CO)S(=O)(=O)c2ccc(Br)cc2O[C@H]1CN(C)Cc1ccccc1F,15.8µM,?,i,i,?,?
c1ccc(CNc2nc(CN3CCOCC3)nc3scc(-c4ccccc4)c23)cc1,i,i,i,i,i,i
COc1cccc(CNC(=O)c2c(OC)cc(=O)n3c2CCN(C(=O)c2ccoc2C)CC3)c1,nt,i,nt,nt,nt,nt
N#CCCn1cc(CNCc2cccnc2)c(-c2ccccc2)n1,i,nt,nt,i,nt,nt
Cc1cccc(CNC(=O)c2cnn(-c3ncc4c(n3)-c3ccccc3CC4)c2C2CC2)n1,nt,i,nt,nt,nt,nt

# Compound activity deposited in PubChem by National Center for Advancing Translational Sciences (NCATS).
